# TRb SRC2 PPI = qHTS for Inhibitors of the Interaction of Thyroid Hormone Receptor and Steroid Receptor Coregulator 2. Thyroid hormone receptor beta (Homo sapiens), P10828. TRbeta-SRC2 peptide binding, fluorescence polarization; receptor liganded with 1 µM T3. Potency, µM (titrated, usually from 106 µM), for the others: top-dose activity change, negative = inhibition, actives largely listed as inhibitors. 280,000 tested, 0.065% active. AID 1469, 2008;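 further: plate controls were bound peptide for no effect and peptide without receptor for full effect; nearly all actives have a fitted effect of over 50% in size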
# Target sequence (P10828 whole entry, looked up): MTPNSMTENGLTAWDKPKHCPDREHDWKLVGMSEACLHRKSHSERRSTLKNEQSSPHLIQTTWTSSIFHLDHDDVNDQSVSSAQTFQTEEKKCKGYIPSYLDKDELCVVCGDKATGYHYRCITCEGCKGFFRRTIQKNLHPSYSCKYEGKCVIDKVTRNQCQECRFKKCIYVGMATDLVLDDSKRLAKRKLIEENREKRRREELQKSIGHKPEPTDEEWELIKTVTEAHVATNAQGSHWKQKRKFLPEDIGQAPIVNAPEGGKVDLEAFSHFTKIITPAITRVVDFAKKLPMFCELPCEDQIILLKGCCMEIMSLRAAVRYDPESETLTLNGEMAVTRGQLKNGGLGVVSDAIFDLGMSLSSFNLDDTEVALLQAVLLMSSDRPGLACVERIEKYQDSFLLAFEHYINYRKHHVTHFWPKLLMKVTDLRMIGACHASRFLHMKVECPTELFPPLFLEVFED
#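 Fluorescence polarization of 20 nM Texas Red SRC2 peptide with 0.6 uM human TRb ligand-binding domain, in Tris buffer with 1uM T3 and 5% DMSO. Incubated 5 hr ambient; normalized to unbound and bound controls.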
# Tau fibril ThT = qHTS for Inhibitors of Tau Fibril Formation, Thioflavin T Binding; 270,000 tested, 2.1% active; AID 1460, 2008; Potency, µM (titrated, usually from 57.4 µM), for the others: at the highest dose activity, negative = inhibition, usual class: inhibitors; recombinant tau K18 P301L, heparin-induced fibrillization, ThT fluorescence; Microtubule-associated protein tau (Homo sapiens), P10636; further: nearly all actives have a fitted effect of over 55% in size
# Target sequence (P10636 561-689 P618L limits assumed): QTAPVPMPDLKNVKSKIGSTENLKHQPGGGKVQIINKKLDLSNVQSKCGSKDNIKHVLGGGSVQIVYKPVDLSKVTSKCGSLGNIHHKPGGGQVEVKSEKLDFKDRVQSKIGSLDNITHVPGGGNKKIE
#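 ThT emission at 510 nm, taken 1 hr after adding 30 uM dye, quantifies aggregates formed when 20 uM heparin acts on human tau K18 P301L for 6 hr at 37 C.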
# Tau fibril FP = qHTS for Inhibitors of Tau Fibril Formation, Fluorescence Polarization; 280,000 tested, 0.39% active; Microtubule-associated protein tau (Homo sapiens), P10636; Potency, µM (series often up to 57.7 µM), inactives show at the top dose activity, negative = inhibition, actives largely listed as inhibitors; K18 P301L tau heparin fibrillization, Alexa594 FP, 6 h; further: nearly all actives have a fitted effect of over 55% in size
#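 Recombinant K18 P301L […], labeled with Alexa 594 at 0.24 uM over 15 uM unlabeled; heparin inducer 20 uM final; 37 C, 6 hr; FP endpoint.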
# Tau fluor counter = Counterscreen qHTS for Inhibitors of Tau Fibril Formation, Fluorescence Polarization; tau K18 P301L Alexa594 fluorescence, heparin fibrillization; Potency, µM (doses to about 57.7 µM), without a hit: at the highest dose activity change, negative = decrease; 280,000 tested, 0.93% active; further: nearly all actives have a fitted effect of over 55% in size
#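 Human tau K18 P301L (15 uM unlabeled, 0.24 uM Alexa 594-labeled) in 100 mM sodium acetate pH 7 with 20 uM heparin, 6 hr at 37 C. ThT 30 uM added, 1 hr ambient; Alexa 594 FP and total fluorescence read at 555/632 nm.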
# RGS12 GoLoco inh = qHTS Assay for Inhibitors of RGS12 GoLoco Motif Activity (Red Fluorophore) | AID 880, 2007 | Gai1:RGS12 GoLoco peptide FP, rhodamine, 10 min | 230,000 tested, 0.44% active | Guanine nucleotide-binding protein G(i) subunit alpha-1 (Homo sapiens), P63096 | Potency, µM (highest dose often 61.6 µM), for the others: at the top dose activity, negative = inhibition, usual class: inhibitors; active means well fitted inhibition curve with a large enough effect, not every such curve was filed as active; inactive means no such curve, though single readings can be large or run the other way; further: nearly all actives have a fitted effect of over 30% in size
# TexasRed fluor = Total Fluorescence Counterscreen for Inhibitors of the Interaction of Thyroid Hormone Receptor and Steroid Receptor Coregulator 2; 280,000 tested, 0.29% active; TRb/SRC2 Texas Red total fluorescence interference; Potency, µM (doses to about 106 µM), without a hit: at the highest dose fluorescence change, negative = quenching; AID 1479, 2009; active means well fitted curve in either direction with a large enough effect; inconclusive means small, poorly fitted or top-dose-only effect
#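 Flags fluorescent or light-absorbing compounds by total fluorescence, S + 2P, at 555 nm excitation and 632 nm emission. Mixture: 20 nM Texas Red SRC2 peptide, 0.6 uM human TRb LBD, 1 uM T3, 5% DMSO; compound exposure 5 h at ambient temperature.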
# An asterisk follows results filed as active; ? = inconclusive; . = not tested or not shown; [ ] = another dose, or the depositor's remark. Hits are enriched below; roughly 3.2% of the tested compounds scored in any of these assays. Unless noted, the call rests on the fitted dose curve; in most records, active means well fitted curve in the direction sought with a large enough effect; inconclusive means small, poorly fitted or top-dose-only effect, or another doubt; inactive means no such curve, though single readings can be large; an effect the other way counts as inactive or inconclusive. Unless noted, on the % scale 0 is the no-effect control and ±100 the full control effect; potency means the concentration at half of the fitted maximal effect.
SMILES,TRb SRC2 PPI,Tau fibril ThT,Tau fibril FP,Tau fluor counter,RGS12 GoLoco inh,TexasRed fluor
CN(C)c1ccc(/C=C/C(=O)c2c(O)c3ccccc3oc2=O)cc1,20.4%,.,?,0.708µM*[fluorescent],-121.0%,9.1%
C=CCCN(Cc1ccc(OC)cc1)S(=O)(=O)c1ccccc1Br,5.7%,.,.,.,.,-1.4%
COc1ccc(NC(=O)Cn2c(SCc3cc(C)ccc3C)nc3ccncc32)c(OC)c1OC,0.6%,?,-7.6%,8.91µM*[quencher],.,-1.0%
COc1ccc2cc(CNc3ccccc3)c(=O)n(CC(=O)Nc3ccc(C(C)=O)cc3)c2c1,1.6%,5.4%,-8.4%,12.6µM*[quencher],.,-1.6%
COC(=O)C/C=C/[C@@H](C)[C@H](OC)c1c(Br)ccc2c1OCO2,0.0%,3.3%,-0.3%,-1.1%,-5.5%,-2.1%
COC(=O)c1nnc(C(=O)NCc2ccccc2)c2[nH]c3ccccc3c12,8.8%,-3.1%,?,-11.7%,9.6%,-2.8%
O=C(Nc1ccc(F)cc1Cl)c1cnc(N2CCOCC2)c2ccccc12,-21.2%,-0.6%,3.0%,-3.3%,.,11.2µM*[quencher]
NC1=CC(=O)c2cccc3cccc1c23,0.0%,11.2µM*,?,?,31.6µM*,-2.0%
CCc1cc(C(=O)O)c(NC(=O)/C=C/c2ccc(OC)c(OC)c2)s1,4.4%,?,-0.3%,-14.5%,9.1%,-20.0%
O=C/C=C/c1coc2ccc3ccccc3c2c1=O,3.3%,14.1µM*,-8.5%,?,8.7%,-3.3%
COc1cc2c(cc1OC)-c1cc3cc(OC)c(OC)cc3c(=O)n1CC2,3.2%,?,7.0%,-27.0%,-0.9%,-12.7%
COc1ccc(NC(=O)c2ccc3c(c2)N(Cc2cccc(Cl)c2)C(=O)c2ccccc2S3(=O)=O)cc1Cl,0.0%,12.2%,15.8µM*,-17.4%,.,-1.0%
COC(=O)[C@H](C)NC(=O)C/C=C\[C@@H](C)CO,1.5%[11.2 µM],-1.7%[11.5 µM],-3.3%[11.6 µM],-1.3%[11.6 µM],.,-3.1%[11.2 µM]
O=C(O)NCc1ccccc1 (tested in a mixture with another compound),.,.,.,.,-5.5%[14.2 µM],.
Cc1ccc2c(c1)c1cccc3c1n2CCN3CCC(N)=O,7.9%,11.2µM*,?,?,1.9%,-0.7%
COc1ccc(S(=O)(=O)N(CCO)c2ccccc2CN(C)CC=Cc2ccc(Cl)cc2)cc1,4.7%,-17.2%,-1.3%,-21.8%,10.2%,0.6%
COC(=O)c1cc(-c2ccc3ccccc3c2)[nH]c(=O)c1C#N,.,.,.,.,4.8%[14.2 µM],.
Cc1cccc(N2NC(=O)/C(=C/c3ccc(-c4ccc(Cl)c(C(=O)O)c4)o3)C2=O)c1,-1.0%,7.08µM*,?,?,-10.6%,-2.2%
O=C(Nc1ccc(O)cc1)/C(=C\C=C\c1ccccc1)NC(=O)c1ccccc1,0.9%,?,-5.8%,17.8µM*[quencher],8.7%,-3.1%
CCC(=O)/C=C/C1C(C)=CCCC1(C)C (stereo unspecified),-1.8%,.,.,.,1.0%,-0.2%
Clc1nnc(N/N=C/c2ccccc2)c2ccccc12,6.8%,?,?,?,4.9%,-6.8%
CC(=Nc1ccc(O)cc1)c1sc2ccccc2c1O,-1.8%,4.47µM*,13.3%,?,15.1%,0.5%
COc1ccc(-c2cc(C(F)(F)F)c3c(n2)sc2c(O)cc(=O)[nH]c23)c(OC)c1,-2.1%,14.1µM*,-1.1%,-21.2%,170.6%,-0.2%
Oc1ccc(-c2csc(-c3c[nH]c4ccccc34)n2)c(O)c1,0.5%,6.31µM*,?,10µM*[quencher],64.9%,-6.3%
COc1cc(N=Nc2c(O)c3ccccc3[nH]c2=O)c(OC)cc1N=Nc1ccccc1,-12.9%,7.08µM*,-12.3%,?,39.6%,-5.8%
SMILES,TRb SRC2 PPI,Tau fibril ThT,Tau fibril FP,Tau fluor counter,RGS12 GoLoco inh,TexasRed fluor
COc1ccccc1C(=O)Nc1nc(-c2ccc3c(c2)OCCO3)cs1,5.8%,-18.2%,-27.3%,?,-0.8%,-1.6%
C[C@H]([C@H](C)N1CC(=O)NC(=O)C1)N1CC(=O)NC(=O)C1,-0.5%,?,?,-18.2%,-14.4%,-0.3%
COc1ccc(NC(=S)Nc2ccc(OCc3ccccc3)cc2)c(OC)c1,-14.6%,?,?,14.1µM*[quencher],13.1%,2.2%
COc1ccc(-c2[nH]c(-c3ccc(O)cc3)nc2-c2ccccc2)cc1,-8.2%,?,6.7%,22.4µM*[quencher],.,-4.5%
O=C(CSc1ncc(S(=O)(=O)c2ccc(Cl)cc2)c(=O)[nH]1)Nc1cccc(C(F)(F)F)c1,5.3%,-6.1%,-2.0%,-13.0%,.,-0.1%
COC(=O)c1ccccc1NC(=O)CSc1nc2nc(C)cc(C)n2n1,2.4%,-11.0%,-4.1%,-7.4%,.,-1.3%
Cc1cccc(CNc2ncnc3ccc(-c4cccc(NS(C)(=O)=O)c4)cc23)c1,-4.1%,?,17.8µM*,?,-4.5%,2.8%
O=C(O[C@@H]1Cc2c(O)cc(O)cc2OC1c1ccc(O)c(O)c1)c1cc(O)c(O)c(O)c1 (stereo partly specified),5.0%,15.8µM*,?,12.6µM*[quencher],2.2%,-7.6%
COc1nc(-c2cccc([N+](=O)[O-])c2)nc2ccccc12,-3.6%,-11.6%,-13.8%,-22.2%,2.3%,0.9%
O=c1n(CCO)c(=O)n(CCO)c(=O)n1CCO,0.5%[201 µM],.,.,.,.,-3.8%[201 µM]
CCOC(=O)c1c(NC(=O)c2ccco2)n(C2CCCCC2)c2nc3ccccc3nc12,?,17.8µM*,?,-29.3%,15.4%,0.9%
COC(=O)CN1C(=O)[C@@H]2[C@H](C1=O)[C@@H]1CC(C(=O)OC)=C[C@@H](C(=O)OC)C3C1=C(C(=O)[C@]3(C)NC(=O)c1ccccc1)[C@@H]2C (stereo partly specified),3.2%,.,.,.,.,-2.0%
CCOC(=O)CSc1nc(Nc2ccc3c(c2)OCO3)c2ccccc2n1,-1.5%,?,14.1%,12.6µM*[quencher],4.2%,-4.9%
CCCCCCCCCCCO,-0.2%[201 µM],.,.,.,.,-2.5%[201 µM]
O=C1CCCC(=O)N1c1ccc(N2CCN(c3ccc([N+](=O)[O-])cc3)CC2)c([N+](=O)[O-])c1,8.5%,3.98µM*,-0.2%,-20.2%,-1.8%,-8.2%
